Reference: the supplement of paper PMC6992640

tested on: WHIM30 (cells of a triple-negative basal-like breast cancer xenograft); assay: cell viability of combination (% of vehicle); higher = less cytotoxic; settings: 1 µM; 72 h; partner dose: 10 nM
Procedure: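 PDX cells were treated for 72 h with each drug at 1 µM plus carfilzomib (10 nM; 100 nM for WHIM2). Luciferase viability is expressed as percent of vehicle.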

| SMILES | cell viability of combination |
| --- | --- |
| COc1cc(C(=O)O)ccc1NC(=O)C1NC(CC(C)(C)C)C(C#N)(c2ccc(Cl)cc2F)C1c1cccc(Cl)c1F (stereo not given) + CC(C)C[C@H](NC(=O)[C@H](CCc1ccccc1)NC(=O)CN1CCOCC1)C(=O)N[C@@H](Cc1ccccc1)C(=O)N[C@@H](CC(C)C)C(=O)[C@@]1(C)CO1 [Carfilzomib] | 23.5 |
| CO[C@H]1C[C@@H]2CC[C@@H](C)[C@@](O)(O2)C(=O)C(=O)N2CCCC[C@H]2C(=O)O[C@H]([C@H](C)C[C@@H]2CC[C@@H](OC(=O)C(C)(CO)CO)[C@H](OC)C2)CC(=O)[C@H](C)/C=C(\C)[C@@H](O)[C@@H](OC)C(=O)[C@H](C)C[C@H](C)/C=C/C=C/C=C/1C [Temsirolimus] + CC(C)C[C@H](NC(=O)[C@H](CCc1ccccc1)NC(=O)CN1CCOCC1)C(=O)N[C@@H](Cc1ccccc1)C(=O)N[C@@H](CC(C)C)C(=O)[C@@]1(C)CO1 [Carfilzomib] | 23.9 |
| CCOc1cc2ncc(C#N)c(Nc3ccc(OCc4ccccn4)c(Cl)c3)c2cc1NC(=O)C=CCN(C)C [Neratinib (HKI-272)] + CC(C)C[C@H](NC(=O)[C@H](CCc1ccccc1)NC(=O)CN1CCOCC1)C(=O)N[C@@H](Cc1ccccc1)C(=O)N[C@@H](CC(C)C)C(=O)[C@@]1(C)CO1 [Carfilzomib] | 17.5 |
| Cc1cc(-n2c(=O)[nH]c(=O)n(C)c2=O)ccc1Oc1ccc(SC(F)(F)F)cc1 [Toltrazuril] + CC(C)C[C@H](NC(=O)[C@H](CCc1ccccc1)NC(=O)CN1CCOCC1)C(=O)N[C@@H](Cc1ccccc1)C(=O)N[C@@H](CC(C)C)C(=O)[C@@]1(C)CO1 [Carfilzomib] | 19.3 |
| CCCCCCCCCCCC1=C(O)C(=O)C=C(O)C1=O [Embelin] + CC(C)C[C@H](NC(=O)[C@H](CCc1ccccc1)NC(=O)CN1CCOCC1)C(=O)N[C@@H](Cc1ccccc1)C(=O)N[C@@H](CC(C)C)C(=O)[C@@]1(C)CO1 [Carfilzomib] | 17.7 |
| COCCOC(=O)C1=C(C)NC(C)=C(C(=O)OCC=Cc2ccccc2)C1c1cccc([N+](=O)[O-])c1 (stereo not given) [Cilnidipine] + CC(C)C[C@H](NC(=O)[C@H](CCc1ccccc1)NC(=O)CN1CCOCC1)C(=O)N[C@@H](Cc1ccccc1)C(=O)N[C@@H](CC(C)C)C(=O)[C@@]1(C)CO1 [Carfilzomib] | 19.2 |
| CCN(CC)CCNC(=O)c1c(C)[nH]c(C=C2C(=O)Nc3ccc(F)cc32)c1C.O=C(O)CC(O)C(=O)O [Sunitinib malate] + CC(C)C[C@H](NC(=O)[C@H](CCc1ccccc1)NC(=O)CN1CCOCC1)C(=O)N[C@@H](Cc1ccccc1)C(=O)N[C@@H](CC(C)C)C(=O)[C@@]1(C)CO1 [Carfilzomib] | 33.1 |
| COc1cc2nccc(Oc3ccc(NC(=O)C4(C(=O)Nc5ccc(F)cc5)CC4)cc3)c2cc1OC.O=C(O)CC(O)C(=O)O [Cabozantinib malate (XL184)] + CC(C)C[C@H](NC(=O)[C@H](CCc1ccccc1)NC(=O)CN1CCOCC1)C(=O)N[C@@H](Cc1ccccc1)C(=O)N[C@@H](CC(C)C)C(=O)[C@@]1(C)CO1 [Carfilzomib] | 16.1 |
| COC(=O)NC(C(=O)NC(Cc1ccccc1)C(O)CN(Cc1ccc(-c2ccccn2)cc1)NC(=O)C(NC(=O)OC)C(C)(C)C)C(C)(C)C (stereo not given) [Atazanavir] + CC(C)C[C@H](NC(=O)[C@H](CCc1ccccc1)NC(=O)CN1CCOCC1)C(=O)N[C@@H](Cc1ccccc1)C(=O)N[C@@H](CC(C)C)C(=O)[C@@]1(C)CO1 [Carfilzomib] | 24.5 |
| O=C(O)c1cc(O)c(O)c(O)c1 [Gallic acid] + CC(C)C[C@H](NC(=O)[C@H](CCc1ccccc1)NC(=O)CN1CCOCC1)C(=O)N[C@@H](Cc1ccccc1)C(=O)N[C@@H](CC(C)C)C(=O)[C@@]1(C)CO1 [Carfilzomib] | 16.3 |
| CCCCc1oc2ccc(NS(C)(=O)=O)cc2c1C(=O)c1ccc(OCCCN(CCCC)CCCC)cc1 [Dronedarone] + CC(C)C[C@H](NC(=O)[C@H](CCc1ccccc1)NC(=O)CN1CCOCC1)C(=O)N[C@@H](Cc1ccccc1)C(=O)N[C@@H](CC(C)C)C(=O)[C@@]1(C)CO1 [Carfilzomib] | 19 |
| COC1=C(OC)C(=O)C(CCCCCCCCCCO)=C(C)C1=O [Idebenone] + CC(C)C[C@H](NC(=O)[C@H](CCc1ccccc1)NC(=O)CN1CCOCC1)C(=O)N[C@@H](Cc1ccccc1)C(=O)N[C@@H](CC(C)C)C(=O)[C@@]1(C)CO1 [Carfilzomib] | 17.5 |
| Cc1nc(Nc2ncc(C(=O)Nc3c(C)cccc3Cl)s2)cc(N2CCN(CCO)CC2)n1 + CC(C)C[C@H](NC(=O)[C@H](CCc1ccccc1)NC(=O)CN1CCOCC1)C(=O)N[C@@H](Cc1ccccc1)C(=O)N[C@@H](CC(C)C)C(=O)[C@@]1(C)CO1 [Carfilzomib] | 26.6 |
| COc1cc(C(=O)NS(=O)(=O)c2ccccc2C)ccc1Cc1cn(C)c2ccc(NC(=O)OC3CCCC3)cc12 [Zafirlukast] + CC(C)C[C@H](NC(=O)[C@H](CCc1ccccc1)NC(=O)CN1CCOCC1)C(=O)N[C@@H](Cc1ccccc1)C(=O)N[C@@H](CC(C)C)C(=O)[C@@]1(C)CO1 [Carfilzomib] | 17.9 |
| CC(C)Nc1cc(-c2c[nH]c(C(=O)NC(CO)c3cccc(Cl)c3)c2)c(Cl)cn1 (stereo not given) + CC(C)C[C@H](NC(=O)[C@H](CCc1ccccc1)NC(=O)CN1CCOCC1)C(=O)N[C@@H](Cc1ccccc1)C(=O)N[C@@H](CC(C)C)C(=O)[C@@]1(C)CO1 [Carfilzomib] | 21.7 |
| CN1CCCC1CCOC(C)(c1ccccc1)c1ccc(Cl)cc1.O=C(O)C=CC(=O)O (stereo not given) [Clemastine Fumarate] + CC(C)C[C@H](NC(=O)[C@H](CCc1ccccc1)NC(=O)CN1CCOCC1)C(=O)N[C@@H](Cc1ccccc1)C(=O)N[C@@H](CC(C)C)C(=O)[C@@]1(C)CO1 [Carfilzomib] | 15.5 |
| CNCCCC12CCC(c3ccccc31)c1ccccc12.Cl [Maprotiline HCl] + CC(C)C[C@H](NC(=O)[C@H](CCc1ccccc1)NC(=O)CN1CCOCC1)C(=O)N[C@@H](Cc1ccccc1)C(=O)N[C@@H](CC(C)C)C(=O)[C@@]1(C)CO1 [Carfilzomib] | 16 |
| C1=C\COCc2cc(ccc2OCCN2CCCC2)Nc2nccc(n2)-c2cccc(c2)COC/1 [Pacritinib] + CC(C)C[C@H](NC(=O)[C@H](CCc1ccccc1)NC(=O)CN1CCOCC1)C(=O)N[C@@H](Cc1ccccc1)C(=O)N[C@@H](CC(C)C)C(=O)[C@@]1(C)CO1 [Carfilzomib] | 11.5 |
| CC(=O)C1(O)Cc2c(O)c3c(c(O)c2C(OC2CC(N)C(O)C(C)O2)C1)C(=O)c1ccccc1C3=O.Cl (stereo not given) [Idarubicin HCl] + CC(C)C[C@H](NC(=O)[C@H](CCc1ccccc1)NC(=O)CN1CCOCC1)C(=O)N[C@@H](Cc1ccccc1)C(=O)N[C@@H](CC(C)C)C(=O)[C@@]1(C)CO1 [Carfilzomib] | 5.43 |
| CC(C)C(=O)OCC(=O)[C@@]12O[C@H](C3CCCCC3)O[C@@H]1C[C@H]1[C@@H]3CCC4=CC(=O)C=C[C@]4(C)[C@H]3[C@@H](O)C[C@@]12C [Ciclesonide] + CC(C)C[C@H](NC(=O)[C@H](CCc1ccccc1)NC(=O)CN1CCOCC1)C(=O)N[C@@H](Cc1ccccc1)C(=O)N[C@@H](CC(C)C)C(=O)[C@@]1(C)CO1 [Carfilzomib] | 31.2 |
